Measured values taken from PubChem BioAssay (Tox21).
Inconclusive results are not listed. Calls of active or inactive are those of the source. The call rests on the fitted dose curve.

Tests used:
[1] = molecular target: Acetylcholinesterase (Homo sapiens) (UniProt P22303); experiment: Acetylcholinesterase (AChE) small molecule antagonists: colormetric cell-based qHTS assay (AID 1347395); further: nearly all actives have a fitted effect of over 30% in size
In short: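 Colorimetric read-out: DTNB detects thiocholine released when cellular AChE in SH-SY5Y cells hydrolyses acetylthiocholine. Cells attached overnight, received compound for 30 min at 37 C, then substrate mix for 90 min at 37 C.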

[2] = molecular target: Acetylcholinesterase (Homo sapiens) (UniProt P22303); experiment: Acetylcholinesterase (AChE) small molecule antagonists: enzyme-based qHTS assay (AID 1347397); conditions: Potency: AChE enzyme activity inhibition; outcome: AChE enzyme activity inhibition; further: nearly all actives have a fitted effect of over 55% in size
In short: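 rhAChE 50 mU/mL (dispensed) + cpd or DMSO, 30 min RT; add DTNB/acetylthiocholine cocktail, 10 min RT; colorimetric thiocholine readout. qHTS, 1536-well format.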

[3] = molecular target: Acetylcholinesterase (Homo sapiens) (UniProt P22303); experiment: Acetylcholinesterase (AChE) small molecule antagonists: fluorescence cell-based qHTS assay (AID 1347398); conditions: Potency: AChE activity; outcome: AChE activity; further: nearly all actives have a fitted effect of over 50% in size
In short: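 Read-out is Thiolite Green fluorescence at Ex/Em = 490/520 nm, formed by reaction with thiocholine released when cellular AChE in SH-SY5Y cells hydrolyzes acetylthiocholine. Compounds were preincubated 30 min at 37 C before substrate.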

[4] = molecular target: Acetylcholinesterase (Homo sapiens) (UniProt P22303); experiment: Acetylcholinesterase (AChE) small molecule antagonists: enzyme-based qHTS assay with human liver microsomes (AID 1347399); conditions: Potency: qHTS inhibition; outcome: qHTS inhibition; further: nearly all actives have a fitted effect of over 60% in size
In short: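 Recombinant human AChE (50 mU/mL in the enzyme mix) and human liver microsomes (0.25 mg/mL final) were preincubated with compound and NADPH (0.25 mg/mL final) for 30 min at 37 C. Acetylthiocholine/DTNB was then added; thiocholine was read colorimetrically after 10 min at room temperature.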
On the % scale 0 is the no-effect control and ±100 the full control effect.

Acetylcholinesterase (Homo sapiens), sequence (P22303 whole entry, looked up): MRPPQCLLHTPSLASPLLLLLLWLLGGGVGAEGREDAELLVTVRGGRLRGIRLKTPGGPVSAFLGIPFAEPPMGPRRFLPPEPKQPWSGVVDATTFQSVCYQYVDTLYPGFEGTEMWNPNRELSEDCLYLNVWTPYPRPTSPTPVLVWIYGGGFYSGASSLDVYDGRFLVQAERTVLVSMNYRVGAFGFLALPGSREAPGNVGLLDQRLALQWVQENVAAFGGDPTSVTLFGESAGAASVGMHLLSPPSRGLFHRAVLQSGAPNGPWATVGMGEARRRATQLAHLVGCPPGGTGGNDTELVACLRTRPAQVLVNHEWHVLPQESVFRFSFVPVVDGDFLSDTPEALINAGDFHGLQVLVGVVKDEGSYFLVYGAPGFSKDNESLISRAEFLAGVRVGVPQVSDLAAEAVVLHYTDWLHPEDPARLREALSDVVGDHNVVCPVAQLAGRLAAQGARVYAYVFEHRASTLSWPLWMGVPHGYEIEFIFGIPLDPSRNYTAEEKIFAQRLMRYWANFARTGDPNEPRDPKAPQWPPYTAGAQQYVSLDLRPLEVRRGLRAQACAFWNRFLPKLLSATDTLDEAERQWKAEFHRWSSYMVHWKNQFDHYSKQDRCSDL

COC(=O)c1ccc(C(=O)O)cc1
inactive: Potency [1] | Potency [2] | Potency [3] | Potency [4]

NCCOCCO
inactive: Potency [1] | Potency [2] | Potency [3] | Potency [4]

Clc1sc(Cl)c(Cl)c1Cl
inactive: Potency [1] | Potency [2] | Potency [3] | Potency [4]

NCCN
inactive: outcome [1] | outcome [2] | outcome [3] | outcome [4]

C=C(C)[C@H]1CC=C(C)C(=O)C1
inactive: Potency [1] | Potency [2] | Potency [3] | Potency [4]

CC(C)N(c1ccccc1)C(C)C
inactive: Potency [1] | Potency [2] | Potency [3] | Potency [4]

OC(CCN1CCCCC1)(c1ccccc1)c1ccccc1
inactive: Potency [1] | Potency [2] | Potency [3] | Potency [4]

C=C[C@@H](C)CCC=C(C)C
inactive: Potency [1] | Potency [2] | Potency [3] | Potency [4]

O=C(Nc1ccc(C(=O)O)c(O)c1)c1ccccc1
inactive: Potency [1] | Potency [2] | Potency [3] | Potency [4]

COC(OC)OC
inactive: Potency [1] | Potency [2] | Potency [3] | Potency [4]

CCCCN(CCCC)c1ccc(C(=O)c2ccccc2C(=O)O)c(O)c1
inactive: Potency [1] | Potency [2] | Potency [3] | Potency [4]

CN1C(C(=O)Nc2ccccn2)=C(O)c2sccc2S1(=O)=O
inactive: Potency [1] | Potency [2] | Potency [3] | Potency [4]

CC(COC(=O)c1ccccc1)OC(=O)c1ccccc1 (stereo not given)
inactive: Potency [1] | Potency [2] | Potency [3] | Potency [4]

O=[N+]([O-])C(CO)(CO)CO
inactive: Potency [1] | Potency [2] | Potency [3] | Potency [4]

Cn1cc(S(C)=O)c(=O)c2ccc(F)cc21 (stereo not given)
inactive: Potency [1] | Potency [2] | Potency [3] | Potency [4]

CCCCCCCCCCO[C@@H]1O[C@H](CO)[C@@H](O)[C@H](O)[C@H]1O
inactive: Potency [1] | Potency [2] | Potency [3] | Potency [4]

CCCN(CCC)C(=O)SCC
inactive: Potency [1] | Potency [2] | Potency [3] | Potency [4]

CCCCCCCCCOC(=O)CCCCC(=O)OCCCCCCC
inactive: Potency [1] | Potency [2] | Potency [3] | Potency [4]

CC(C)(Oc1ccc(CCNC(=O)c2ccc(Cl)cc2)cc1)C(=O)O
inactive: Potency [1] | Potency [2] | Potency [3] | Potency [4]

COc1cc([N+](=O)[O-])ccc1N
inactive: Potency [1] | Potency [2] | Potency [3] | Potency [4]

CCOC(=O)C(O)c1ccccc1 (stereo not given)
inactive: Potency [1] | Potency [2] | Potency [3] | Potency [4]

CCCc1c2oc(C(=O)O)cc(=O)c2cc2c(=O)cc(C(=O)O)n(CC)c12
inactive: Potency [1] | Potency [2] | Potency [3] | Potency [4]

Cc1ccc(S(=O)(=O)NC(=O)NC2CCCCCCC2)cc1
inactive: Potency [1] | Potency [2] | Potency [3] | Potency [4]

O=Nc1ccc(NO)cc1
inactive: Potency [1] | Potency [2] | Potency [3] | Potency [4]

C=CC(=O)NCOCCCC
inactive: Potency [1] | Potency [2] | Potency [3] | Potency [4]

NC(=O)NNC(N)=O
inactive: Potency [1] | Potency [2] | Potency [3] | Potency [4]

C#CCN(C)CCCOc1ccc(Cl)cc1Cl
inactive: Potency [1] | Potency [2] | Potency [3] | Potency [4]

CC(C)c1cccc(C(C)C)c1
inactive: Potency [1] | Potency [2] | Potency [3] | Potency [4]

CC(=O)Nc1c(I)c(NC(C)=O)c(I)c(C(=O)O)c1I
inactive: Potency [1] | Potency [2] | Potency [3] | Potency [4]

CC(C)(C)c1cccc(O)c1
inactive: Potency [1] | Potency [2] | Potency [3] | Potency [4]

CCN(CC)c1ccc2c(C)cc(=O)oc2c1
inactive: Potency [1] | Potency [2] | Potency [3] | Potency [4]

CC(C)c1ccc2c(C(C)C)cc(C(C)C)c(S(=O)(=O)O)c2c1
inactive: Potency [1] | Potency [2] | Potency [3] | Potency [4]

CCCC/C=C/CCCCO
inactive: Potency [1] | Potency [2] | Potency [3] | Potency [4]

O=C(Oc1ccccc1)c1ccc(O)cc1
inactive: Potency [1] | Potency [2] | Potency [3] | Potency [4]

CC(=O)N[C@@H](CS)C(=O)O
inactive: Potency [1] | Potency [2] | Potency [3] | Potency [4]

CC1=CC[C@H](C(C)C)C=C1
inactive: Potency [1] | Potency [2] | Potency [3] | Potency [4]

CCn1cc(C(=O)O)c(=O)c2cc(F)c(N3CCN(C)CC3)cc21
inactive: activity, negative = inhibition [1] 2.04% [at 23.6 µM] | activity change, negative = inhibition [2] -0.504% [at 23.6 µM] | activity change, negative = inhibition [3] 2.98% [at 23.8 µM] | activity change, negative = inhibition [4] -0.336% [at 23.6 µM]

CCCCNC(=O)NS(=O)(=O)c1ccc(N)cc1
inactive: Potency [1] | Potency [2] | Potency [3] | Potency [4]

O=C1[C@H](CC[C@H](O)c2ccc(F)cc2)[C@@H](c2ccc(O)cc2)N1c1ccc(F)cc1
inactive: Potency [1] | Potency [2] | Potency [3] | Potency [4]

COC(=O)/C=C/c1ccccc1
inactive: Potency [1] | Potency [2] | Potency [3] | Potency [4]

C[C@]12CC[C@@H]3c4ccc(O)cc4CC[C@H]3[C@@H]1C[C@@H](O)[C@@H]2O
inactive: Potency [1] | Potency [2] | Potency [3] | Potency [4]

CC(C)c1cccc(C(C)C)c1N
inactive: Potency [1] | Potency [2] | Potency [3] | Potency [4]

O=CCc1ccccc1
inactive: Potency [1] | Potency [2] | Potency [3] | Potency [4]

Cc1c(OCC(F)(F)F)ccnc1CS(=O)c1nc2ccccc2[nH]1 (stereo not given)
inactive: Potency [1] | Potency [2] | Potency [3] | Potency [4]

NC=O
inactive: Potency [1] | Potency [2] | Potency [3] | Potency [4]

CCCCC(CC)COCCC#N (stereo not given)
inactive: Potency [1] | Potency [2] | Potency [3] | Potency [4]

CC(O)CC(C)O (stereo not given)
inactive: Potency [1] | Potency [2] | Potency [3] | Potency [4]

Clc1cccc(-c2cc(Cl)cc(Cl)c2)c1
inactive: Potency [1] | Potency [2] | Potency [3] | Potency [4]

NC(=S)NC(N)=S
inactive: Potency [1] | Potency [2] | Potency [3] | Potency [4]

C[C@@H]1C[C@H]2[C@@H]3CCC4=CC(=O)C=C[C@]4(C)[C@@]3(F)[C@@H](O)C[C@]2(C)[C@@]1(O)C(=O)COC(=O)c1ccncc1
inactive: Potency [1] | Potency [2] | Potency [3] | Potency [4]

CCCCCCCCCCCC
inactive: Potency [1] | Potency [2] | Potency [3] | Potency [4]

Cc1ccccc1S(=O)(=O)O
inactive: Potency [1] | Potency [2] | Potency [3] | Potency [4]

BrC(Br)C(Br)Br
inactive: Potency [1] | Potency [2] | Potency [3] | Potency [4]

N#Cc1cc2ccccc2c2ccccc12
inactive: Potency [1] | Potency [2] | Potency [3] | Potency [4]

CCOC(=O)C1=C(C)NC(C)=C(C(=O)OC)C1c1cccc(Cl)c1Cl (stereo not given)
inactive: Potency [1] | Potency [2] | Potency [3] | Potency [4]

O=C(O)c1ccccc1[N+](=O)[O-]
inactive: Potency [1] | Potency [2] | Potency [3] | Potency [4]

OC(Cn1cncn1)(Cn1cncn1)c1ccc(F)cc1F
inactive: Potency [1] | Potency [2] | Potency [3] | Potency [4]

CCCCCCc1ccc(O)cc1O
inactive: Potency [1] | Potency [2] | Potency [3] | Potency [4]

CCOCCOCCOCCO
inactive: Potency [1] | Potency [2] | Potency [3] | Potency [4]

CCCCCCCC1CCCC1=O (stereo not given)
inactive: Potency [1] | Potency [2] | Potency [3] | Potency [4]
